Sampled rows, rich in hits. Any-hit rate of the full collection: about 19%.
HT1080NT lethal: kills 2HG-producing HT-1080-NT fibrosarcoma cells. HT-1080-NT fibrosarcoma viability, CellTiter-Glo ATP luminescence, 48 h. Potency, µM (highest dose often 46.1 µM), actives largely listed as cytotoxic. 360,000 tested, 1.6% active. AID 686970;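 also: NT is the 2HG producing partner of a matched IDH1 knockdown line; nearly all actives have a fitted effect of over 55% in size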
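Fibrosarcoma NT cells, 750 per well in 5% FBS RPMI, were exposed to compound for 48 hours. Viability: CellTiter-Glo luminescence.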
HT1080 IDH1KD tx: toxicity to HT-1080 IDH1 knockdown cells (counter line). HT-1080 IDH1 knockdown viability, ATP luminescence, 48 h. Potency, µM (series often up to 46.1 µM), usual class: cytotoxic. 360,000 tested, 2% active
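After a 2 h attachment period, IDH1KD HT-1080 cells took pin-transferred compound for 48 h at 37 °C; ATP-based luminescence after 10 min room-temperature reagent incubation reported viability.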
TDP1 cell CPT: growth inhibition of DT40 Tdp1-/-;hTDP1 cells with camptothecin (screen for TDP1 inhibitors). chicken DT40 Tdp1-/-;hTDP1 cells + 20 nM CPT, ATP luminescence, 48 h. 420,000 tested, 12% active. Potency, µM (highest dose often 46.2 µM), actives largely listed as inhibitors; also: nearly all actives have a fitted effect of over 55% in size
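Chicken DT40 Tdp1-/- cells complemented with human TDP1, 400 cells/well, exposed to compounds plus 20 nM camptothecin for at least 48 h at 37 C; viability read as ATP content by CellTiter-Glo luminescence.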
DT40 TDP1 no CPT: qHTS for Inhibitors of human tyrosyl-DNA phosphodiesterase 1 (TDP1): qHTS in cells in absence of CPT; DT40 Tdp1-/- hTDP1 cells, no CPT, ATP luminescence, 48 h; Potency, µM (series often up to 46.2 µM), hits mostly inhibitors; 420,000 tested, 15% active; also: nearly all actives have a fitted effect of over 55% in size
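Luminescent ATP content (CellTiter-Glo) served as the growth readout. Knockout chicken DT40 cells expressing human TDP1 were exposed to compounds without camptothecin for a minimum 48 hr at 37 °C.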
IL-1B inflam inh: inhibitors of inflammasome signaling (IL-1 beta secretion); activity change, % at 57.5 µM; THP-1 LPS/ATP IL-1B secretion, AlphaLISA, 16 h; active compounds read low; 360,000 tested, 4.7% active; AID 743279; in the data active = activity change below about -50%; inconclusive = mostly about -30% to -49%
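THP-1 cells pretreated 1 hr with compounds (up to 57.5 uM final), then stimulated with LPS (250 ng/mL final) plus ATP (1.25 mM final); secreted IL-1B measured by AlphaLISA after 16 hr, decreased signal indicating inhibition.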
A number is an active result; i = inactive; ? = inconclusive; nt = no result shown; [ ] = dose if it differs, or a comment. Unless noted, calls follow the shape of the dose curve; as a rule, active = well fitted curve in the direction sought with a large enough effect; inconclusive = small, poorly fitted or top-dose-only effect, or another doubt; inactive = no such curve, though single readings can be large; an effect the other way counts as inactive or inconclusive.

SMILES	HT1080NT lethal	HT1080 IDH1KD tx	TDP1 cell CPT	DT40 TDP1 no CPT	IL-1B inflam inh
COc1cccc(C2C=C(c3ccc(C)cc3)Nc3c(C(=O)Nc4ccc(F)cc4)cnn32)c1OC (centres undefined)	nt	nt	?	18.4µM	nt
Cc1cc(N2CCC(C)CC2)nc2ccc(NC(=O)CCC(=O)N3CCN(c4cccc(C(F)(F)F)c4)CC3)cc12	nt	nt	3.3µM	2.3µM	nt
CC1CCc2c(sc(NC(=O)CSc3nc4c(c(C(F)(F)F)n3)CCc3ccccc3-4)c2C(N)=O)C1 (centres undefined)	?	i	i	i	i
COc1cc(CCN2C(=O)N[C@@H](CCc3ccccc3)C(C(C)=O)=C2C)cc(OC)c1OC	i	i	?	23µM	i
CCOC(=O)C1CCN(CC(=O)Nc2ccc(OC)c(Cl)c2)CC1	i	i	i	i	i
Cc1ccc(S(=O)(=O)N/N=C/c2cc(Br)c(C)o2)cc1	i	i[9.24 µM]	16.4µM	?	i
CC(=O)OC1(C(C)=O)CCC2C3CC(C(F)(F)F)C4=CC(=O)CCC4(C)C3CCC21C (centres undefined)	18µM	21µM	?	13µM	-94
COC(=O)[C@H](CC(C)C)NC(=O)Cn1cnc(C(=O)Nc2ccc(C)c(C)c2)n1	i	i	i	i	i
CC(C)SC1=NC(C)(C)C=C(/C=C/c2ccc(Cl)cc2Cl)N1	?	?	?	?	-113
CC(=O)c1cc(-c2ccccc2)n(CC(=O)NCc2ccccc2C)c1C	nt	nt	?	i	nt
CC1(Cc2ccc(Cl)c(Cl)c2)C(=O)Nc2ccc(S(=O)(=O)NC3CCCCC3)cc21 (centres undefined)	?	?	?	?	i
N#Cc1cc(C#N)c(N2CCN(c3ccccn3)CC2)nc1N	i	i	?	22µM	i
COc1ccc(CCNC(=O)C2CCN(Cc3nc(-c4ccccc4C)oc3C)CC2)cc1OC	?	?	23µM	16µM	i
COc1ccc(NC2CCCN(C(=O)c3cccnc3)C2)cc1 (centres undefined)	i	i	i	i	i
CCN(Cc1ccccc1)S(=O)(=O)c1ccc(C(=O)Nc2nnc(-c3ccccc3OC)o2)cc1	i	i	12µM	8.2µM	i
O=S(=O)(c1ccc(Br)cc1)N1CCCN(Cc2cccc(F)c2)CC1	i	i	i	?	-56
COc1ccc(/C=C2\Sc3ccc(C(=O)NCc4cccnc4)cc3N(C)C2=O)cc1OC	23µM	23µM	21µM	16µM	-80
COc1ccc(S(=O)(=O)N(C)C)cc1NC(=O)CSC(C)C(=O)Nc1cc(C)on1 (centres undefined)	i	i	i	i	i
N#Cc1cccc(NS(=O)(=O)c2ccccc2Cl)c1	i	i	i	i	i
COc1ccc(OCc2ccc(-c3nc(C#N)c(NCc4ccc(F)cc4)o3)o2)cc1	nt	nt	?	23.1µM	nt
O=C(c1cc(-c2ccc3c(c2)OCO3)on1)N1CCCCC1	i	i	i	i	i
CC(=O)Nc1ccc2c(=O)n(-c3ccccc3)sc2c1	?	?	2.6µM	3.3µM	-104
CCN(CC)c1ccc(/C=N/NC(=O)c2ccoc2C)c(O)c1	?	5.17µM	13µM	3.26µM	i
COc1cccc(NC(=O)C23CCC(C)(C(=O)O2)C3(C)C)c1 (centres undefined)	i	i	i	i	i
Cc1ccc(C(=O)NCCc2c[nH]c3ccccc23)s1	i	i	?	?	i
SMILES	HT1080NT lethal	HT1080 IDH1KD tx	TDP1 cell CPT	DT40 TDP1 no CPT	IL-1B inflam inh
CCOC(=O)c1c(C)[nH]c(C)c1S(=O)(=O)N1CCC(C(=O)N2CCN(c3cc(C)ccc3C)CC2)CC1	nt	nt	23.1µM	23.1µM	nt
COc1ccccc1-n1ccnc1SCC(=O)NC1CCCC1	i	i	i	i	i
Cc1ccc(C(=O)NCC(=O)Nc2ccc3c(c2)CCC3)cc1C	i	i	i	i	i
CCCC1(c2ccccc2)NC(=O)N(CC(=O)Nc2cc(OC)cc(OC)c2)C1=O (centres undefined)	i	i	i	?	i
CCOC(=O)Cc1csc(NC(=O)c2cc(C)c(C)s2)n1	i	i	?	23µM	i
O=C(c1ccc(Oc2ccc([N+](=O)[O-])cc2)cc1)N1CCCCCC1	i	?	?	?	-78
CCOC(=O)c1sc2ncn(CC(=O)Nc3ccc(F)cc3F)c(=O)c2c1C	nt	nt	i	i	nt
Cc1cc(C(=O)N2CCOc3ccc(CN4CCC(Oc5cccnc5)CC4)cc3C2)c(C)o1	nt	nt	i[9.04 µM]	?	nt
CCN1CCN(c2ccc(S(=O)(=O)N3CCCCC3)cc2NC(=O)C(C)Oc2ccc(F)cc2)CC1 (centres undefined)	i	i	18µM	18µM	?
Cc1ccc(-c2c[n+]3c(n2-c2ccccc2)CCC3)cc1	?	?	1.2µM	0.65µM	-53
O=C(CCN1C(=O)c2ccccc2S1(=O)=O)Nc1ccccc1F	i	i	i	i	-59.7
CCOC(=O)/C(C#N)=C1/C=CN(Cc2ccccc2)C=N1	?	i	i	i	i
CC(C)CCn1c(SCc2c(F)cccc2Cl)nc2ccsc2c1=O	nt	nt	i	i	nt
CCOC(=O)c1c(NC(=O)c2cc(C)oc2C)sc(C(=O)Nc2ccc(Cl)cc2)c1C	i	i	8.91µM	5.62µM	i
CC(c1ccccc1)n1c(N2CCN(C)CC2)nc2c1c(=O)[nH]c(=O)n2C (centres undefined)	i	i	i	i	i
O=C(Cc1ccccc1)NNC(=O)c1cnccn1	i	i	i	i	i
COc1ccccc1CN(C)C(=O)c1cc(C)nc2ccccc12	i	i	16.4µM	16.4µM	i
CCOC(=O)CNC(=O)N1CCCC(CNS(=O)(=O)Cc2ccccc2)C1 (centres undefined)	i	i	i	i	i
Cc1ccc(C)c(S(=O)(=O)N2CCCCC2CCNC(=O)C(=O)NCc2ccccc2)c1 (centres undefined)	?	?	23.1µM	18.4µM	i
O=C(CCCCCNC(=O)c1ccccc1)N/N=C/c1ccc(O)cc1O	i	i	i	i	i
CC1CCN(CCOCCSc2ccc(Cl)cc2)CC1	?	i	?	18µM	i
CCN1CCN(c2ncnc3c2cnn3-c2ccccc2)CC1	i	i	i	i	i
COc1ccc2cc(C=O)n(C)c2c1	i	i	i	i	i
CCOc1ccc(CCNC(=O)Cn2nc(C)c3c(C)n(-c4ccccc4)nc3c2=O)cc1	i	i	i	i	i
CCCCOC(=O)c1ccc(Nc2nc3ccc(C)cc3n3cnnc23)cc1	nt	nt	i	i	nt
Cc1cccc(NS(=O)(=O)c2ccc3c(c2)CCCN3C(=O)C2CCC2)c1C	nt	nt	21µM	?	nt
